Source: PubChem BioAssay (several laboratories)
The list is not random: actives were taken first. Their share in the collection is about 4.7%.
HSP90 refold inh: HSP90 refolding inhibition in rabbit reticulocyte lysate | luciferase refolding luminescence, 3 h | inhibition, % at 5.6 µM | hit rate 0.91% among 290,000 | AID 1789;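 active = inhibition above the screen-wide mean plus 3 SD, computed separately per campaign, cut at about 16% in these data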;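 also: 0% = DMSO wells and 100% = 60 µM geldanamycin wells; inhibitors lower the luminescence because luciferase stays unfolded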
TROY NFkB inh: inhibitors of TROY-dependent NF-kB signaling. Q293 LMP1-TROYcd NF-kB luciferase reporter, 4 h. inhibition, % at 10 µM. hit rate 0.98% among 360,000. AID 1347056;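 active = compounds whose plate-normalised and pattern-corrected inhibition of the luciferase reporter signal at the single screening dose is 50% or more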
EBV LMP1 NFkB: Epstein-Barr LMP1 NF-kappaB reporter inhibition; LMP1-induced NF-kappaB luciferase reporter cells, luminescence; inhibition, % at 12.5 µM; hit rate 0.69% among 350,000; AID 504558; in the data active = inhibition above about 41%;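 also: 0% = neutral control wells and 100% = reference inhibitor control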
HSF1 inhib: HSF1 inhibition | NIH3T3-HGL HSE-luciferase, MG132-induced, luminescence 8 h; stronger effect = lower value | activity change, negative = inhibition, % at 7.5 µM (by protocol) | hit rate 0.77% among 300,000 | AID 2098;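 active = more than half of replicate wells show activity change below -50%, luminescence cut by over half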;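 also: luciferase reports HSF-1 transcriptional activity via heat shock element; 0% = median of DMSO wells and -100% = zero luminescence signal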
TWEAK-Fn14 inh: TWEAK-Fn14 signaling inhibition | TWEAK-stimulated Fn14 reporter cells, luciferase luminescence, 8 h | inhibition, % at 10 µM | hit rate 2% among 360,000 | AID 1159606; in the data active = inhibition above about 50%
HSF-1 act: increases HSF-1 driven luciferase reporter signal; NIH3T3-HGL HSF-1 luciferase reporter, MG132, 8 h; 100% = twice DMSO control signal; activation, % at 9 µM; hit rate 1.7% among 300,000;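 active = mean replicate activation of at least 50% with a set share of replicates each reaching 50%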;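 also: 0% = median of the neutral control wells and 100% = twice that signal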
An asterisk follows results filed as active; ? = inconclusive; · = no result shown.

SMILES | HSP90 refold inh | TROY NFkB inh | EBV LMP1 NFkB | HSF1 inhib | TWEAK-Fn14 inh | HSF-1 act
C[C@H](CO)N1C[C@H](C)[C@H](CN(C)Cc2cccc(F)c2)Oc2ncc(Br)cc2C1=O | · | -3 | -3 | · | -9 | ·
Clc1cccc(/C=N/Nc2nnc(Cl)c3ccccc23)c1 | -1 | -35 | -32 | 50 | -58 | 57*
Cc1ccc(N2CC(C(=O)Nc3cc(S(=O)(=O)N4CCCCC4)ccc3C)CC2=O)cc1 (stereo not given) | · | -5 | -1 | · | 4 | ·
O=C1C2CC=CCC2C(=O)N1c1ccc(NCCc2ccccc2F)c([N+](=O)[O-])c1 (stereo not given) | -6 | -35 | -24 | 37 | 11 | 64*
COc1cccc(C(=O)Nc2ccncc2)c1OC | -5 | -11 | -3 | 1 | -3 | 16
Oc1ccc(/C=C/c2ccc3ccccc3n2)cc1 | 24* | 74* | 48* | -20 | 92* | -34
O=C(Nc1ccc(Cl)c(Cl)c1)Nc1ccccc1C(=O)O | 18* | 38 | -50 | 27 | 45 | 68*
CCn1c2ccccc2c2cc(/C=N/O)ccc21 | -1 | 34 | 21 | -15 | 71* | 1
O=C(CSc1ncnc2c1nnn2Cc1ccccc1)NC1CCCC1 | -6 | 17 | 5 | 40 | 9 | 58*
CCN(C(=O)c1ccc(C(C)(C)C)cc1)c1nnc(Cn2nnc3ccccc32)s1 | 9 | 40 | 2 | 10 | 73* | 12
COc1cccc(CNc2nc3cc(-c4cnn(Cc5ccccc5)c4)sc3c(=O)n2C)c1 | · | 20 | · | · | 68* | ·
CCOC(=O)C1CCCN(C(=O)c2ccc3ccccc3c2)CC1 (stereo not given) | · | -3 | · | · | -24 | ·
Cc1cc(Br)cn2c(CC(C)(C)C)c(C3CCCCC3)nc12 | · | -2 | · | · | 8 | ·
CN(C)CCCNc1nc2cc(-c3ccc(F)cc3)sc2c(=O)n1C | · | -19 | · | · | -48 | ·
CCCS(=O)(=O)NC(=O)C1(C)CCCN(C(=O)c2ccc(OC)cc2OC)C1 (stereo not given) | · | 2 | · | · | -8 | ·
O=S1(=O)CC(N2CCCCC2)CN1Cc1cn(Cc2cccc(C(F)(F)F)c2)nn1 (stereo not given) | · | -12 | · | · | -1 | ·
O=c1[nH]c(Nc2ccccc2)cc2cc(Br)ccc12 | · | -29 | -23 | 5 | -9 | 27
COC(=O)c1ccccc1NC(=O)CC(=O)Nc1ccccc1C(=O)OC | 1 | -3 | 50* | 1 | 3 | 27
C#CCOc1ccc(CNC[C@H]2O[C@@H](n3ccc(N)nc3=O)[C@H](O)[C@@H]2O)cc1 | · | -3 | -12 | · | -7 | ·
CCCCOc1ccc(C(=O)Nc2cccc(C)n2)cc1 | 11 | 37 | -5 | 31 | 31 | 57*
CCn1c(C)c(C)c2cc(C(=O)Nc3cccc(Cl)c3)ccc21 | 0 | -91 | 53* | 23 | -43 | 43
O=C(c1cc(=O)c2ccccc2o1)N1CCCc2ccccc21 | 1 | 28 | -9 | -7 | 52* | -2
COc1cc2c(c(OC)c1OC)-c1ccc(OC)c(=O)cc1C(N)CC2 (stereo not given) | · | 19 | -2 | · | 64* | ·
O=C(N/N=C/c1cn(-c2ccccc2)nc1-c1cc2ccccc2o1)c1ccccc1Br | -8 | -48 | -58 | 40 | 0 | 76*
CN1C(=O)NC(NC(=O)c2ccco2)(C(F)(F)F)C1=O (stereo not given) | -1 | -16 | -7 | -1 | -2 | -7
SMILES | HSP90 refold inh | TROY NFkB inh | EBV LMP1 NFkB | HSF1 inhib | TWEAK-Fn14 inh | HSF-1 act
O=C(CNC(=S)N(Cc1ccccc1F)C1CCCCC1)NCCCN1CCOCC1 | -3 | 11 | 4 | · | 85* | ·
Cc1ccc(O)c(NC(=O)C2CCCCC2)c1 | 0 | -12 | -8 | 68 | -11 | 68*
COc1cccc(F)c1C(C[N+](=O)[O-])c1c(N)n(C)c(=O)n(C)c1=O (stereo not given) | -6 | 43 | -7 | -30 | 58* | -33
OCc1cn(-c2ccccc2)nc1-c1cc2ccccc2o1 | 4 | -75 | -34 | 32 | 2 | 63*
COc1cc(OC)c2c(-c3cccc(-c4ccc(N(C)C)cc4)c3)cc(=O)oc2c1 | · | 44 | 14 | · | 52* | ·
CC(Oc1ccccc1)C(=O)N1CCN(C(=O)C(C)Oc2ccccc2)CC1 (stereo not given) | -1 | -9 | -13 | -5 | -22 | -14
COc1ccc(-c2cc(-c3ccccc3O)[nH]n2)cc1OC | 1 | -43 | -26 | 67 | -14 | 106*
Cc1cccc(CSc2nc3c(c(-c4cccs4)c2C#N)CN(C)CC3)c1 | -4 | 37 | 24 | 47 | 40 | 77*
COc1cc(C=C2C(=O)C=CC2=O)ccc1O | · | -1 | · | · | 11 | ·
CCOCCCNC(=O)CCCn1nc(C)n2c(cc3sccc32)c1=O | -2 | 3 | 4 | 1 | -1 | -9
Cn1c(C(=O)N2CCc3ccccc3C2)cc2oc3ccccc3c21 | -3 | -41 | -26 | 41 | -23 | 66*
CCCCNC(=O)c1ccc(CS(=O)(=O)c2ccc(OC)cc2)o1 | -4 | -6 | -1 | -1 | 7 | 1
COCCCNC(=O)c1c[nH]c2ccc(S(=O)(=O)N3CCc4ccccc43)cc2c1=O | 1 | 33 | -2 | 23 | 11 | 51*
COc1cccc(-c2cnc3c(NC=O)cc(-c4ccncc4)cn23)c1 | · | 3 | · | · | -5 | ·
COCCN(C(=O)CSc1nnc(-c2ccc(F)cc2)n1N)c1c(N)n(CC(C)C)c(=O)[nH]c1=O | · | 1 | -14 | · | -9 | ·
CC(C)N(C)c1ncnc2c1ncn2[C@H]1CN(CCN2CCOCC2)C[C@@H](CO)O1 | · | 5 | · | · | -1 | ·
Oc1ccc(-c2n[nH]c(=S)n2-c2ccc3c(c2)OCCO3)c(O)c1 | 16* | -5 | 26 | -22 | 52* | -38
O=C(Nc1ccc(NC(=O)C2CC2)cn1)c1ccccc1Cl | 4 | -38 | 3 | 11 | -41 | 21
Cc1c(C)n(CCc2ccccc2)c2ncnc(NCCO)c12 | 1 | -46 | -38 | 43 | 8 | ?
CN(C)S(=O)(=O)Oc1cccc(C(=O)Nc2ccc(Cl)c(Cl)c2)c1 | -3 | 47 | -19 | -16 | 80* | -2
Cc1c(NC(=O)c2ccccc2NC(=O)c2ccccc2)cccc1C(=O)O | 0 | -10 | 7 | -8 | -17 | -7
COc1ccc(NC(=O)c2cc(-c3cc(C)cc(C)c3O)n[nH]2)cc1Cl | -2 | 64* | -12 | 15 | 82* | 23
O=C(Nc1ccc2c(c1)OCCO2)C1c2ccccc2OCC(=O)N1Cc1ccco1 (stereo not given) | · | 6 | · | · | -9 | ·
CCC1COCCS(=O)(=O)N1Cc1ccccc1C (stereo not given) | -1 | -4 | -4 | -61* | 13 | -69
